Screening data from PubChem BioAssay.
In the library only some 4.7% were active in any assay of this set; here they are far more common.
tim23-1 inh: growth inhibitors of tim23-1 mutant yeast, primary screen, luminescence, uHTS; S. cerevisiae tim23-1 growth, BacTiter-Glo luminescence, 24 h; inhibition, % at 20 µM; 330,000 compounds, 1.3% hits;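 active = growth inhibition of the mutant yeast at or above 50%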;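 note: temperature-sensitive mutant grown at 25 °C; plate controls were DMSO-treated mutant yeast for no effect and medium wells lacking yeast for full effect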
tim10-1 inh: growth inhibitors of tim10-1 mutant yeast, primary screen, luminescence, uHTS; 330,000 compounds, 2.2% hits; S. cerevisiae tim10-1 ts strain growth, BacTiter-Glo, 24 h; inhibition, % at 20 µM;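 active = inhibition of at least 40%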;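 note: mutant grown at 25 °C; 0% = DMSO wells with yeast and 100% = wells holding no yeast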
TIM10 inh: growth inhibitors of isogenic TIM10 control yeast, primary screen, counter-screen for tim10-1 yeast inhibitor project, luminescence, uHTS; S. cerevisiae TIM10 strain growth, BacTiter-Glo luminescence, 24 h; inhibition, % at 10 µM; 330,000 compounds, 1.4% hits; AID 463195, 2010;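 active = inhibition of 40% or more at the single tested concentration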;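 note: wild-type TIM10 isogenic control strain grown at permissive 25 °C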
PfHsp90 yeast 2: growth inhibition of PfHsp90-expressing yeast, primary screen, antimalarial PfHsp90 inhibitor project, S. cerevisiae, BacTiter-Glo luminescence, single point, set 2; BacTiter-Glo ATP, 48 h; yeast lacking PDR1 and PDR3 efflux regulators; inhibition, % at 9.4 µM; 310,000 compounds, 0.32% hits;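 active = every replicate shows inhibition above about 80%, whatever the replicate mean, limit read from the data; inconclusive = mean inhibition reaches the set limit but some replicate falls short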;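 note: 0% = DMSO neutral controls and 100% = 20 µM radicicol positive controls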
Calb FLC: C. albicans growth inhibition with fluconazole, primary screen, CaCi-2 strain, Alamar Blue fluorescence; 300,000 compounds, 0.57% hits; C. albicans CaCi-2 (fluconazole-resistant clinical isolate) + fluconazole, 48 h; growth inhibition, % (concentration not given with the values);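 active = growth inhibition above about 58% in most replicates, limit read from the data, passing the limit was not always enough; inconclusive = exactly half the replicates above a set limit; inactive = most replicates below a set limit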;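 note: all wells also contain fluconazole at 8 µg/ml as a sub-toxic cotreatment; 0% = median of DMSO wells and 100% = median of geldanamycin control wells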
SKKanGAS inh: S. pyogenes SKKanGAS growth inhibitors in kanamycin, primary screen, streptokinase expression inhibitor project, SKKanGAS strain, BacTiter-Glo luminescence. 6 h. inhibition, % at 7.5 µM. 300,000 compounds, 1.3% hits. AID 1662, 2009;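 active = mean replicate score, as percent of positive control median, at least 50; inconclusive = mean below 50 but one replicate at or above 50; inactive = mean and every replicate below 50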;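 note: strain carries kanamycin resistance gene driven by streptokinase promoter and grows in 40 µg/ml kanamycin; loss of luminescence reflects streptokinase promoter inhibition or plain growth inhibition; 0% = median of DMSO wells and 100% = positive control at its reference dose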
* hit, by the source's call; ? = inconclusive; . = no result given.

SMILES | tim23-1 inh | tim10-1 inh | TIM10 inh | PfHsp90 yeast 2 | Calb FLC | SKKanGAS inh
CC(=O)c1ccc(-c2c(C)cc3oc(=O)cc(-c4ccccc4)c3c2C)cc1 | 26.0 | 9.5 | -14.9 | -47.0 | . | .
Cc1ccnn1-c1ccc(C(=O)OCC(=O)Nc2ccc(F)cc2)cc1 | 9.8 | 0.6 | -12.5 | . | . | .
O=C(O)c1ccc(N/N=C/c2ccc(OC(=O)c3ccccc3Cl)cc2)cc1 | 2.6 | -14.0 | 2.7 | 3.7 | 9.3 | 63.4*
O=C(COC(=O)C1CC1)Nc1ccc(S(=O)(=O)N2CCOCC2)cc1 | 14.4 | 10.7 | -1.3 | -15.8 | . | .
Cc1ccc(C)c(C(=O)CCC(=O)OCn2nnc3ccccc3c2=O)c1 | 19.2 | 24.3 | -9.0 | -14.3 | . | .
Cc1cc(C(=O)CCl)c(C)n1CCc1ccc(F)cc1 | 48.8 | 21.2 | 28.4 | -61.1 | -32.7 | -2.4
Cc1cc(-c2nc(-c3ccc(C(C)(C)C)cc3)no2)no1 | 14.0 | 17.5 | 1.3 | 17.8 | -18.5 | -1.1
Cc1ccc(C(NC(=O)C(C)C)c2cc([N+](=O)[O-])c3cccnc3c2O)cc1 (stereo unspecified) | 28.4 | 29.9 | 15.2 | 67.5 | -7.3 | 89.2*
O=C1/C(=C\c2ccc(Cl)cc2)CCC1CNc1ccc(Cl)cc1 (stereo unspecified) | . | . | . | 147.0* | . | .
OC(Cn1cncn1)(c1ccccc1)c1ccccc1 | 26.6 | -20.7 | 0.1 | 91.8* | -4.0 | 0.0
Cc1nc(N)nc(N)c1CCCc1ccc(Cl)c(Cl)c1 | 18.9 | 12.9 | 22.6 | -7.2 | 10.5 | 109.0*
CC(NC(=O)COC(=O)CCN1C(=O)C2CC=CCC2C1=O)c1ccc(Br)cc1 (stereo unspecified) | -2.5 | 0.9 | 3.2 | 8.7 | . | .
COc1ccc(-c2cc(C(=O)Nc3ccc(S(=O)(=O)Nc4onc(C)c4C)cc3)c3ccccc3n2)cc1 | 15.0 | 1.7 | 4.2 | 5.5 | 16.2 | 34.0
CCCOC(=O)C[N+](C)(C)CCOC1CC2CCC1(C)C2(C)C (stereo unspecified) | 4.9 | 0.3 | -0.3 | -2.1 | -7.8 | -7.5
CC(C)[n+]1ccn(C2=C([O-])c3ccccc3C(=O)/C2=N\S(=O)(=O)c2ccccc2)c1 | 10.7 | -2.5 | -0.8 | -19.4 | 25.6 | -7.4
CCOC(=O)c1cc2c(=O)n3ccccc3nc2n(CCOC)c1=NC(=O)c1ccncc1 | 8.8 | -8.9 | -8.0 | . | 113.7* | 11.9
COc1ccc(-n2nc(C(=O)NCC(=O)N3CCN(c4ccccc4)CC3)c3ccccc3c2=O)c(OC)c1 | 6.7 | -8.5 | 11.2 | -8.9 | 78.9* | 0.7
CCOC(=O)c1sc(NC(=O)c2ccc(S(=O)(=O)N(C)C)cc2)cc1C | -1.8 | 14.0 | 2.5 | 3.3 | 4.8 | 4.2
Cc1cc(Cl)ccc1OCc1cn2cccnc2n1 | 3.9 | 7.4 | 8.3 | -30.3 | 61.1* | 11.9
Cc1ccc(C(C)C)c(OCc2ccc(C(=O)N/N=C/c3cccc(O)c3O)cc2)c1 | . | . | . | 121.9* | 87.3* | 86.3*
O=C(Nc1nc(-c2ccccn2)cs1)c1ccc(S(=O)(=O)N2CCCCC2)cc1 | 40.0 | 7.1 | 16.7 | . | 35.1 | 84.2*
COc1ccc(S(=O)(=O)N[C@@H](C)C(=O)OCC(=O)Nc2cc3oc4ccccc4c3cc2OC)cc1 | 27.9 | 16.5 | 19.7 | 5.2 | -6.8 | 80.3*
Cc1ccc([N+](=O)[O-])cc1NC(=O)C1CCCC1 | 3.9 | -3.5 | -6.0 | -0.2 | 96.2* | 11.4
CCCC(=O)Nc1ccc2oc(-c3ccc(OC)c(Br)c3)nc2c1 | 10.0 | 32.4 | 26.0 | -4.4 | 10.8 | -7.7
CS(=O)(=O)c1ccc2nc(NC(=O)C3=NN(c4ccccc4)C(=O)CC3)sc2c1 | 6.0 | 1.1 | 5.3 | -27.2 | -6.9 | 1.8
SMILES | tim23-1 inh | tim10-1 inh | TIM10 inh | PfHsp90 yeast 2 | Calb FLC | SKKanGAS inh
O=C(Cc1ccccc1)NNC(=S)NC(=O)c1cccs1 | -18.6 | 24.5 | 8.3 | . | 47.4 | 79.4*
Cc1nn(Cc2ccc([N+](=O)[O-])cc2)c(=O)n1-c1ccccc1Cl | 6.4 | 15.5 | -8.8 | 6.0 | -16.1 | 4.7
COCCC(=O)N1CCC(Oc2ccc(C(=O)N3C[C@H]4CC[C@H]3C4)cc2)CC1 | -3.6 | -9.6 | 10.6 | -7.5 | 0.6 | 12.1
CCC(C)c1ccc(NC(=O)NCc2cccnc2)cc1 (stereo unspecified) | 24.3 | 35.7 | 21.4 | . | -0.6 | 13.5
COc1ccc(CSCCNC(=S)Nc2ccccc2)cc1Cl | 38.5 | 24.2 | 28.2 | -29.6 | -17.7 | 62.7*
Cc1ccc(CS(=O)(=O)CC(C)(O)c2ccc(Cl)cc2)cc1 (stereo unspecified) | -5.4 | 8.0 | -12.0 | -2.4 | 2.7 | 6.0
COc1ccc(CCN2C(=O)c3[nH]nc(-c4ccccc4O)c3C2c2cccc(Cl)c2)cc1 (stereo unspecified) | 30.9 | 32.8 | 6.1 | -15.4 | 51.7 | 70.8*
C=CCn1c(=O)c(C(=O)NCc2ccccc2)c(O)c2ccccc21 | 47.9 | -18.4 | 29.4 | -0.5 | 4.9 | 54.5*
O=C(Oc1c(CN2CCOCC2)cc(Cl)c2cccnc12)c1ccccc1Cl | 43.6 | 33.2 | 21.8 | 6.7 | 100.0* | 20.5
C[N+]1(CC(=O)OC2CCCCCCCCCCC2)CCCC1 | -8.3 | -19.4 | -7.2 | 22.9 | 99.3* | 6.8
CCOC(=O)C1=NN(C(=O)c2ccc(OC)cc2)C(O)(c2ccc(Cl)cc2)C1 (stereo unspecified) | 39.0 | 28.3 | 19.5 | 6.0 | -7.0 | 53.5*
N=C1SC(c2ccccc2)C(=O)N1c1ncc(Cc2ccccc2Cl)s1 (stereo unspecified) | 27.9 | 32.6 | 33.4 | -55.6 | 0.2 | 116.2*
C(#Cc1ccccc1)C[N+]1(CC#Cc2cccc3ccccc23)CCCC1 | 10.8 | 8.4 | 10.3 | -1.0 | 90.3* | -16.6
COc1ccc(/C=C2\CCc3ccccc3C2=O)cc1OC | 37.8 | 32.9 | 19.1 | -20.0 | 13.7 | 5.6
O=Nc1c2cc(-c3ccccc3)[nH]nc-2c2ccccc12 | . | . | . | . | 30.5 | ?
Cc1c(/C=N/Nc2nc3ccccc3[nH]2)c2ccccc2n1C | 18.0 | 18.3 | -40.8 | 4.0 | 6.2 | 88.2*
O=[N+]([O-])c1cccc(-c2nc(-c3ccccc3)c(-c3cccs3)[nH]2)c1 | 10.0 | 16.6 | 14.5 | -20.1 | -0.9 | -6.5
N=C1/C(=C\c2ccc(-c3cccc(C(=O)O)c3)o2)C(=O)N=C2SC=C(c3ccccc3)N12 | 13.0 | 13.1 | 14.0 | -11.0 | -6.5 | 79.0*
CCCCn1c(-c2ccco2)nc2oc3ccccc3c(=O)c2c1=O | 37.4 | 20.6 | 19.1 | 7.7 | 1.9 | 50.3*
CCc1cc(C(=O)NC2CCCc3c2cnn3-c2cccc(C)c2C)n(C)n1 (stereo unspecified) | 23.2 | 20.3 | 15.7 | . | 90.8* | -1.2
CCn1c(=O)c(C(=O)NNC(=O)c2ccccc2)c(O)c2ccccc21 | 6.8 | -19.3 | -16.4 | -3.4 | -27.8 | 53.5*
CC(C)c1ccc(/C=C/C(=O)N2CCOCC2)cc1 | 11.0 | 15.5 | 18.6 | 13.4 | 29.7 | -4.9
